Results taken from PubChem BioAssay (Tox21).
Records with an inconclusive call do not appear. Activity calls are given as the source filed them. Unless noted, the call rests on the fitted dose curve; in most records, active means well fitted curve in the direction sought with a large enough effect in the repeat runs; inconclusive means weak or mixed curves; inactive means no such curve, though single readings can be large; an effect the other way counts as inactive or inconclusive.

Columns and labels:
[1] = A CellTox Green Cytotoxicity Assay to monitor cytotoxicity in HEK293 cells - 32 hour (AID 1224881); settings: CellTox Green fluorescence; series mostly up to 76.8 µM; further: nearly all actives have a fitted effect of over 40% in size
Procedure, shortened: (§1)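 Homogeneous no-lysis format: HEK293 cell suspension mixed with CellTox Green reagent, seeded, incubated 5 h at 37 C/5% CO2, then dosed by pintool with compound in DMSO.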

[2] = A CellTox Green Cytotoxicity Assay to monitor cytotoxicity in HepG2 cells - 0 hour (AID 1224882); settings: CellTox Green fluorescence; series mostly up to 76.8 µM; further: nearly all actives have a fitted effect of over 35% in size
Procedure, shortened: (§2)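 Fluorescent DNA-binding dye, 600 HepG2 cells/well, 5 h preincubation then compound in DMSO; same plates read at 0–40 h, 37 C.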

[3] = A CellTox Green Cytotoxicity Assay to monitor cytotoxicity in HEK293 cells - 8 hour (AID 1224884); settings: CellTox Green fluorescence; series mostly up to 76.8 µM; further: nearly all actives have a fitted effect of over 35% in size
Procedure, shortened: as §1

[4] = qHTS RealTime-Glo MT Cell Viability Assay in HepG2 cells - 16 hour (AID 1224885); settings: RealTime-Glo luminescence; series mostly up to 76.8 µM; further: nearly all actives have a fitted effect of over 50% in size
Procedure, shortened: (§3)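 HepG2 cells were seeded at 600 cells/well together with NanoLuc luciferase and a cell-permeant prosubstrate, preincubated 5 h at 37 C/5% CO2, then pin-dosed with compounds in DMSO. Nonlytic luminescence from viable cells was read at each time point.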

[5] = qHTS RealTime-Glo MT Cell Viability Assay in HEK293 cells - 24 hour (AID 1224886); settings: RealTime-Glo luminescence; series mostly up to 76.8 µM; further: top concentration of the series differs between compounds; nearly all actives have a fitted effect of over 50% in size
Procedure, shortened: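 HEK293 cells were seeded at 600 cells/well together with NanoLuc luciferase and cell-permeant prosubstrate, preincubated 5 h at 37 C/5% CO2, then given compound in DMSO by pintool. Luminescence from viable-cell prosubstrate reduction was read repeatedly over 40 h.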

[6] = qHTS RealTime-Glo MT Cell Viability Assay in HEK293 cells - 8 hour (AID 1224887); settings: RealTime-Glo luminescence; series mostly up to 76.8 µM; further: top concentration of the series differs between compounds; nearly all actives have a fitted effect of over 50% in size
Procedure, shortened: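 Measured as luminescence from the same continuously cultured HEK293 wells at successive time points (0, 8, 16, 24, 32, 40 h) after compound addition. Reagent present from seeding; dosing at 5 h; incubation 37 C.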

[7] = A CellTox Green Cytotoxicity Assay to monitor cytotoxicity in HEK293 cells - 16 hour (AID 1224888); settings: CellTox Green fluorescence, active compounds read high; series mostly up to 76.8 µM; further: nearly all actives have a fitted effect of over 35% in size
Procedure, shortened: as §1

[8] = qHTS RealTime-Glo MT Cell Viability Assay in HepG2 cells - 0 hour (AID 1224889); settings: RealTime-Glo luminescence; series mostly up to 76.8 µM; further: nearly all actives have a fitted effect of over 50% in size
Procedure, shortened: as §3

[9] = A CellTox Green Cytotoxicity Assay to monitor cytotoxicity in HepG2 cells - 8 hour (AID 1224890); settings: CellTox Green fluorescence; series mostly up to 76.8 µM; further: nearly all actives have a fitted effect of over 45% in size
Procedure, shortened: as §2

[10] = qHTS assay to identify small molecule antagonists of the estrogen receptor alpha (ER-alpha) signaling pathway using the BG1 cell line in the presence of 0.1 nM 17-beta-estradiol - cell viability counter screen (AID 1259241); settings: VM7Luc4E2 (BG1) viability, CellTiter-Fluor protease, 22 h, 0.1 nM estradiol agonist added; series mostly up to 92.4 µM; further: nearly all actives have a fitted effect of over 40% in size
Procedure, shortened: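 Following 5 days in phenol red-free medium with charcoal-stripped serum, VM7Luc4E2 cells received test compounds alongside 0.1 nM 17beta-estradiol (final) at 37C for 22 hr. Live cells were then quantified via protease-substrate fluorescence.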

[11] = qHTS assay to identify small molecule antagonists of the androgen receptor (AR) signaling pathway using the MDA cell line in the presence of 0.5 nM R1881 - cell viability counter screen (AID 1259242); settings: MDA-kb2 viability, CellTiter-Fluor protease fluorescence, 16 h; series mostly up to 92.4 µM; further: nearly all actives have a fitted effect of over 45% in size
Procedure, shortened: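 Human breast carcinoma MDA-kb2 cells, cultured without CO2, receive compounds alongside 0.5 nM (final) R1881 agonist. After 16 hr at 37C, viability is taken as live-cell protease signal.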

[12] = molecular target: Androgen receptor (Homo sapiens) (UniProt P10275); experiment: qHTS assay to identify small molecule antagonists of the androgen receptor (AR) signaling pathway using the MDA cell line in the presence of 0.5 nM R1881 (AID 1259243); settings: MDA-kb2 MMTV-luciferase, R1881 0.5 nM, 16 h; series mostly up to 42.5 µM; further: nearly all actives have a fitted effect of over 50% in size
Androgen receptor (Homo sapiens), sequence (P10275 whole entry, looked up): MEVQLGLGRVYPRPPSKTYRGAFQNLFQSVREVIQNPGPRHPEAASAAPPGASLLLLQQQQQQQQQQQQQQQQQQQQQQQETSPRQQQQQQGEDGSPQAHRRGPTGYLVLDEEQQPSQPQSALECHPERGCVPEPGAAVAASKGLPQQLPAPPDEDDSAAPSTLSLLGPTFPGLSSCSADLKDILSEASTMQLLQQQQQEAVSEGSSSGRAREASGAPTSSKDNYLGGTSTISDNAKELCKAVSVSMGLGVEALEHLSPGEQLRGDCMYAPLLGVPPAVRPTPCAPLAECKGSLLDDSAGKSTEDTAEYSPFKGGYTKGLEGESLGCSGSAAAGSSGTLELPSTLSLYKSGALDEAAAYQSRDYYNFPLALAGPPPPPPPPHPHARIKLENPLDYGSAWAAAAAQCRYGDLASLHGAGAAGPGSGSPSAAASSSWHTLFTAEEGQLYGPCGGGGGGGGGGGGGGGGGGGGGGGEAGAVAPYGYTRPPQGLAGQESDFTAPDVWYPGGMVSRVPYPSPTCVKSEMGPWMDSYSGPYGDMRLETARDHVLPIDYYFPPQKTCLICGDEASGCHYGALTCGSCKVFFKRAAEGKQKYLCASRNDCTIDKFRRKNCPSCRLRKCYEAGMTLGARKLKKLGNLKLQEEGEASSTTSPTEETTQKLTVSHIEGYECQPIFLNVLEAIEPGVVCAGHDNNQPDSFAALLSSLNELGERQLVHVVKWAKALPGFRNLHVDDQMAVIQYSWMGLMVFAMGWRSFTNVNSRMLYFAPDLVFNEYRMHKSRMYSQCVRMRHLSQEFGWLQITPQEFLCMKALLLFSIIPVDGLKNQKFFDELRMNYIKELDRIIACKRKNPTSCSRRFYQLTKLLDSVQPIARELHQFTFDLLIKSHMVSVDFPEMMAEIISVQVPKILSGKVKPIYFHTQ
Procedure, shortened: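 Cells: MDA-kb2 (MMTV-luc). Stimulus: 0.5 nM R1881. Time: 16 hr, 37C, no CO2. Detection: ONE-Glo luminescence after 30 min at RT.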

[13] = molecular target: Estrogen receptor (Homo sapiens) (UniProt P03372); experiment: qHTS assay to identify small molecule antagonists of the estrogen receptor alpha (ER-alpha) signaling pathway using the BG1 cell line in the presence of 0.1 nM 17-beta-estradiol (AID 1259244); settings: VM7Luc4E2 (BG1) ERE-luciferase, antagonist mode, 0.1 nM E2, 22 h; series mostly up to 92.4 µM; further: nearly all actives have a fitted effect of over 50% in size
Estrogen receptor (Homo sapiens), sequence (P03372 whole entry, looked up): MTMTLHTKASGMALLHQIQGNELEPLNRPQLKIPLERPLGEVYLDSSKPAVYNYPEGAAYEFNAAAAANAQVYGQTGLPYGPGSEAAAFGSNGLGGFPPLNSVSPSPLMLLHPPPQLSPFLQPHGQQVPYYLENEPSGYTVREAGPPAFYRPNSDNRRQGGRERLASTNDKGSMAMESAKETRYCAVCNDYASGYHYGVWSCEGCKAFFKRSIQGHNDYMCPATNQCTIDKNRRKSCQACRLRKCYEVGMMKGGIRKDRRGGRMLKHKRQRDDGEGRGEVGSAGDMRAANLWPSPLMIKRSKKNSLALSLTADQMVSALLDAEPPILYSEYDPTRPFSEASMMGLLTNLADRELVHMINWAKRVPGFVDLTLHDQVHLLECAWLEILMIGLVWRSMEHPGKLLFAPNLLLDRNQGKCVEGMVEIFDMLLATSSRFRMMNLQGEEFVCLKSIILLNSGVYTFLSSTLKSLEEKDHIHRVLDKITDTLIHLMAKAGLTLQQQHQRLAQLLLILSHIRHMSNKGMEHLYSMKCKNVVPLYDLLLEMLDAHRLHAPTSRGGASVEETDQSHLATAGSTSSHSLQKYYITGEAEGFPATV
Procedure, shortened: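 Seeding of stripped-serum-adapted VM7Luc4E2 cells, 24 h attachment, compound transfer, then 0.1 nM final 17beta-estradiol; after 22 h incubation, ONE-Glo reagent and luminescence reading.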

[14] = qHTS assay to identify small molecule HDAC inhibitors (AID 1259364); settings: HCT-116 HDAC-Glo I/II luminescence, 2 h; series mostly up to 92.4 µM;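 further: wild-type HCT-116 cells with endogenous class I/II HDAC activity; top concentration of the series differs between compounds; nearly all actives have a fitted effect of over 45% in size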
Procedure, shortened: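 After a 2 hr compound incubation (37C, 5% CO2), HCT-116 cells seeded at 1,500/well the day before received HDAC-Glo reagent; signal read as luminescence after 30 min at room temperature.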

[15] = qHTS assay to identify small molecule HDAC inhibitors - cell viability counter screen (AID 1259365); settings: HCT-116 viability, CellTiter-Glo ATP luminescence, 2 h; series mostly up to 92.4 µM; further: nearly all actives have a fitted effect of over 50% in size
Procedure, shortened: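 HCT-116 wild-type, overnight attachment; 2hr drug exposure, 37C; CellTiter-Glo luminescent ATP readout after 30min RT.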

[16] = qHTS assay to identify small molecule agonists of the sonic hedgehog signaling (Shh) pathway - cell viability counter screen (AID 1259366); settings: NIH/3T3 Gli1-Luc viability, CellTiter-Fluor, 24 h; series mostly up to 92.4 µM; further: nearly all actives have a fitted effect of over 50% in size
Procedure, shortened: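 Compounds in DMSO were pin-transferred onto 3T3 Gli1-Luc cells that had settled 4hr; plates then stood 24hr at 37C and 5% CO2. One hour before the end, CellTiter-Fluor was added and fluorescence recorded.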

[17] = qHTS assay to identify small molecule agonists of the sonic hedgehog signaling (Shh) pathway (AID 1259368; calls by dose curve;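 further: NIH/3T3-derived 3T3Gli1-Luc cells carrying a stable Gli1-driven firefly luciferase reporter; nearly all actives have a fitted effect of over 15% in size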); settings: NIH/3T3 Gli1-Luc reporter, luciferase, 24 h, active compounds read high; series mostly up to 92.4 µM
Procedure, shortened: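 Stable NIH/3T3 Gli1-Luc reporter clone; 24 hr cpd exposure after a 4 hr settling period; luminescence endpoint.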

[18] = A CellTox Green Cytotoxicity Assay to monitor cytotoxicity in HepG2 cells - 32 hour (AID 1224883); settings: CellTox Green fluorescence; series mostly up to 76.8 µM; further: nearly all actives have a fitted effect of over 50% in size
Procedure, shortened: as §2

[19] = qHTS assay to identify small molecule antagonists of the sonic hedgehog signaling (Shh) pathway - cell viability counter screen (AID 1259367); settings: NIH/3T3 Gli1-Luc viability, CellTiter-Fluor, 24 h; series mostly up to 92.4 µM; further: nearly all actives have a fitted effect of over 55% in size
Procedure, shortened: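 Viability was read by CellTiter-Fluor fluorescence in the same wells, reagent added 23 hr into compound treatment and incubated 1 hr at 37C. The 3T3 Gli1-Luc reporter cells (2,000/well) received conditioned medium after compound and ran 24 hr.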

[20] = qHTS assay to identify small molecule phospholipidosis (PLD) inducers (AID 1259344; active means well fitted curve in the direction sought with a large enough effect; an effect the other way counts as inactive or inconclusive); settings: HepG2 phospholipidosis, LipidTOX Red imaging, 24 h; series mostly up to 38.3 µM
Procedure, shortened: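 Phospholipid accumulation was scored by imaging: fixed, Hoechst-counterstained HepG2 cells stained with LipidTOX Red after 24 h compound exposure at 37 C. Read-outs were pit count and pit intensity per well or per cell, with amiodarone and DMSO controls.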
On the % scale 0 is the no-effect control and ±100 the full control effect.

O=C(O)CCSCCC(=O)O
inactive: outcome [1] | Potency [2] | outcome [3] | outcome [4] | Potency [5] | Potency [6] | outcome [7] | Potency [8] | outcome [9] | outcome [10] | outcome [11] | Potency [12] | outcome [13] | Potency [14] | outcome [15] | Potency [16] | outcome [17]

C[N+]1(C)[C@@H]2CC(OC(=O)[C@H](CO)c3ccccc3)C[C@H]1[C@@H]1O[C@@H]12 (stereo not given in full)
inactive: outcome [1] | Potency [2] | Potency [18] | outcome [3] | outcome [7] | outcome [9] | outcome [10] | outcome [11] | outcome [13] | Potency [14] | outcome [15] | Potency [16] | Potency [19] | outcome [17]

C[N+]12CCC(CC1)C(OC(=O)C(O)(c1ccccc1)c1ccccc1)C2 (stereo not given)
inactive: outcome [1] | Potency [2] | Potency [18] | outcome [3] | Potency [5] | Potency [6] | outcome [7] | Potency [8] | outcome [9] | outcome [10] | outcome [11] | outcome [20] | Potency [14] | outcome [15] | Potency [16] | Potency [19] | outcome [17]

O=C(O)c1cc(C(=O)O)cc(C(=O)O)c1
inactive: outcome [1] | Potency [2] | outcome [3] | outcome [4] | Potency [5] | Potency [6] | outcome [7] | Potency [8] | outcome [9] | outcome [10] | outcome [11] | outcome [13] | Potency [14] | outcome [15] | Potency [16] | outcome [17]

CN(C)[C@@H]1C(=O)C(C(=O)NCN2CCCC2)=C(O)[C@@]2(O)C(=O)C3=C(O)c4c(O)cccc4[C@@](C)(O)C3C[C@@H]12 (stereo not given in full)
inactive: outcome [1] | Potency [2] | outcome [3] | outcome [4] | Potency [5] | Potency [6] | outcome [7] | Potency [8] | outcome [9] | outcome [10] | outcome [11] | outcome [20] | Potency [14] | outcome [15] | Potency [16] | Potency [19] | outcome [17]

CCCCOCCOC(=O)COc1cc(Cl)c(Cl)cc1Cl
inactive: outcome [1] | Potency [2] | outcome [3] | outcome [4] | Potency [5] | Potency [6] | outcome [7] | Potency [8] | outcome [9] | outcome [10] | outcome [11] | Potency [12] | outcome [13] | Potency [14] | outcome [15] | Potency [16] | Potency [19] | outcome [17]

C[N+]1(CC2COC(c3ccccc3)(c3ccccc3)O2)CCCCC1 (stereo not given)
inactive: cytotoxicity increase [1] -8.36% [at 15.8 µM] | cytotoxicity [2] -9.88% [at 15.8 µM] | cytotoxicity increase [18] -0.506% [at 15.8 µM] | cytotoxicity increase [3] -4.15% [at 15.8 µM] | activity change, negative = cytotoxicity [5] -2.13% [at 15.8 µM] | activity change, negative = cytotoxicity [6] 0.757% [at 15.8 µM] | activity change [7] -8.9% [at 15.8 µM] | activity change, negative = cytotoxicity [8] -6.4% [at 15.8 µM] | cytotoxicity increase [9] 0.368% [at 15.8 µM] | activity change, negative = cytotoxicity [10] 0.56% [at 19 µM] | viability change, negative = cytotoxic [11] 1.83% [at 19 µM] | outcome [20] | activity change, negative = inhibition [14] 0.669% [at 19 µM] | activity change, negative = cytotoxicity [15] 0.214% [at 19 µM] | viability change, negative = cytotoxic [16] 9.08% [at 19 µM] | viability change, negative = cytotoxic [19] 14.2% [at 19 µM] | activity change [17] 0.753% [at 18.9 µM]

N[C@H](C(=O)O)[C@@H](O)c1ccc(O)c(O)c1
inactive: outcome [1] | Potency [2] | Potency [18] | outcome [3] | Potency [6] | outcome [7] | Potency [8] | outcome [9] | outcome [10] | outcome [11] | outcome [13] | Potency [14] | outcome [15] | Potency [16] | Potency [19] | outcome [17]

COc1ccnc(CS(=O)c2nc3cc(OC(F)F)ccc3[nH]2)c1OC (stereo not given)
inactive: outcome [1] | Potency [2] | Potency [18] | outcome [3] | Potency [5] | Potency [6] | outcome [7] | Potency [8] | outcome [9] | outcome [10] | outcome [11] | outcome [13] | Potency [14] | outcome [15] | Potency [16] | outcome [17]

CCCC(C)C(=O)OCC (stereo not given)
inactive: outcome [1] | Potency [2] | Potency [18] | outcome [3] | Potency [5] | Potency [6] | outcome [7] | outcome [9] | outcome [10] | outcome [11] | outcome [13] | Potency [14] | outcome [15] | Potency [16] | outcome [17]

COc1cc(-c2ccc(=O)[nH]n2)ccc1OC(F)F
inactive: outcome [1] | Potency [2] | Potency [18] | outcome [3] | Potency [5] | Potency [6] | outcome [7] | Potency [8] | outcome [9] | outcome [10] | outcome [11] | Potency [14] | outcome [15] | Potency [16] | Potency [19] | outcome [17]

CNCCO
inactive: outcome [1] | Potency [2] | Potency [18] | outcome [3] | Potency [5] | Potency [6] | outcome [7] | Potency [8] | outcome [9] | outcome [10] | outcome [11] | Potency [14] | outcome [15] | Potency [16] | Potency [19] | outcome [17]

COc1ccc2cc1Oc1cc3c(cc1OC)CC[N+](C)(C)[C@H]3Cc1ccc(cc1)Oc1c(OC)c(OC)cc3c1[C@@H](C2)[N+](C)(C)CC3
inactive: outcome [1] | Potency [2] | outcome [3] | outcome [4] | Potency [5] | Potency [6] | outcome [7] | Potency [8] | outcome [9] | outcome [10] | outcome [11] | outcome [13] | outcome [20] | Potency [14] | outcome [15] | Potency [16] | Potency [19] | outcome [17]

O=C(O)CCCC[P+](c1ccccc1)(c1ccccc1)c1ccccc1
inactive: outcome [1] | Potency [2] | outcome [3] | outcome [4] | Potency [5] | Potency [6] | outcome [7] | Potency [8] | outcome [9] | outcome [10] | outcome [11] | outcome [13] | Potency [14] | outcome [15] | Potency [16] | Potency [19] | outcome [17]
